A short description of assay [1]: qHTS assay to identify small molecule antagonists of the estrogen receptor alpha (ER-alpha) signaling pathway using the BG1 cell line in the presence of 0.1 nM 17-beta-estradiol - cell viability counter screen (AID 1259241). Note: nearly all actives have a fitted effect of over 40% in size. In a few lines:
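CellTiter-Fluor read (30 min, 37C) on ER-alpha/ERE-luc VM7Luc4E2 cells; 22 hr compound treatment; agonist 0.1 nM E2 final; same-well multiplex.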
A general note: qHTS replaces the single test concentration by a dilution series.

The nature of assay [2]: qHTS assay to identify small molecule antagonists of the androgen receptor (AR) signaling pathway using the MDA cell line in the presence of 0.5 nM R1881 - cell viability counter screen (AID 1259242). Note: nearly all actives have a fitted effect of over 45% in size. The method in brief: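 Steps: plate MDA-kb2 cells, rest 5 hr at 37C without CO2; pin in compounds in DMSO; add R1881 to 0.5 nM final; incubate 16 hr; add CellTiter-Fluor, 30 min; read fluorescence.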

The target of assay [3] is Androgen receptor (Homo sapiens) (UniProt P10275). As to the kind of experiment: qHTS assay to identify small molecule antagonists of the androgen receptor (AR) signaling pathway using the MDA cell line in the presence of 0.5 nM R1881 (AID 1259243). Note: nearly all actives have a fitted effect of over 50% in size. The method in brief: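 Stably transfected MDA-kb2 cells express luciferase from an MMTV promoter bearing both AR and GR response elements. Compounds plus 0.5 nM R1881 (final) were incubated 16 hr at 37C without CO2, then luminescence measured.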

Assay [4] deals with Estrogen receptor (Homo sapiens) (UniProt P03372). As to the kind of experiment: qHTS assay to identify small molecule antagonists of the estrogen receptor alpha (ER-alpha) signaling pathway using the BG1 cell line in the presence of 0.1 nM 17-beta-estradiol (AID 1259244). Note: nearly all actives have a fitted effect of over 50% in size. The method in brief: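 Antagonist mode: compounds in DMSO are pinned onto VM7Luc4E2 reporter cells, 0.1 nM final 17beta-estradiol is added, and after 22 h at 37C luciferase luminescence is measured with ONE-Glo.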

Assay [5] in a line: qHTS assay to identify small molecule HDAC inhibitors (AID 1259364). Note: potency is the fitted concentration of half-maximal effect.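 Note: wild-type HCT-116 cells with endogenous class I/II HDAC activity; nearly all actives have a fitted effect of over 45% in size.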 In a few lines: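 Cells (HCT-116, wild type) are seeded at 1,500 per well, incubated overnight, treated with compound in DMSO for 2 hr, then developed with HDAC-Glo I/II reagent for 30 min at room temperature.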
A short description of assay [6]: qHTS assay to identify small molecule HDAC inhibitors - cell viability counter screen (AID 1259365). Note: series mostly up to about 92 µM; nearly all actives have a fitted effect of over 50% in size. The method in brief: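 To flag cytotoxic hits, 1,500 wild-type HCT-116 cells per well, plated the day before, receive test compounds for 2hr at 37 C before CellTiter-Glo reagent and a luminescence read.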
Assay [7] is described as follows: qHTS assay to identify small molecule agonists of the sonic hedgehog signaling (Shh) pathway - cell viability counter screen (AID 1259366). Note: nearly all actives have a fitted effect of over 50% in size. The method in brief: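 Fluorescence from CellTiter-Fluor reports live cells in this counter screen. NIH/3T3-derived Gli1-Luc reporter cells receive test compounds for 24hr at 37C; reagent goes in at 23hr.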
Assay [8] can be described thus: qHTS assay to identify small molecule agonists of the sonic hedgehog signaling (Shh) pathway (AID 1259368; calls by dose curve;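 note: NIH/3T3-derived 3T3Gli1-Luc cells carrying a stable Gli1-driven firefly luciferase reporter; series mostly up to about 92 µM; nearly all actives have a fitted effect of over 15% in size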). In a few lines: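 Cells of a mouse NIH/3T3 clone stably expressing luciferase under the Gli1 transcriptional response element are exposed to test chemicals for 24 hr at 37 C. Pathway activation is detected as a rise in luminescence.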
The nature of assay [9]: qHTS assay to identify small molecule antagonists of the sonic hedgehog signaling (Shh) pathway (AID 1259369; calls by dose curve; note: nearly all actives have a fitted effect of over 45% in size). In a few lines:
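Cells are plated and held 4hr at 37 C, compounds (DMSO) are pinned in, conditioned medium is added to stimulate the pathway, and after 24hr luciferase reagent is added for 30min before luminescence is read.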

The target of assay [10] is Estrogen receptor beta (Homo sapiens) (UniProt Q92731). The assay can be described thus: qHTS assay to identify small molecule agonists of the estrogen receptor beta (ER-beta) signaling pathway (AID 1259377; active = well fitted activation curve with a large enough effect in the signal ratio in the repeat runs, not every such curve was filed as active; the % refers to the signal ratio). In a few lines: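 Screening used GripTite ER-beta-UAS-bla cells held in 2% charcoal-stripped FBS medium. After overnight (16 hr) compound incubation at 37C, beta-lactamase activity was detected with a FRET substrate by fluorescence.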

The target is the same in assay [11]. As to the kind of experiment: qHTS assay to identify small molecule antagonists of the estrogen receptor beta (ER-beta) signaling pathway (AID 1259378; active = well fitted inhibition curve with a large enough effect in the signal ratio in the repeat runs, not every such curve was filed as active; the % refers to the signal ratio). In a few lines:
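ER-beta-UAS-bla HEK293T cells in 2% charcoal-stripped FBS medium treated with compound plus 1nM final 17-beta-estradiol for 16 hr at 37C. Beta-lactamase reporter read by FRET substrate fluorescence after 2 hours at room temperature.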

The nature of assay [12]: qHTS assay to identify small molecule agonists of the androgen receptor (AR) signaling pathway in the presence of an antagonist - cell viability counter screen (AID 1259379).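 Note: MDA-kb2 human breast cancer cells carrying an MMTV luciferase reporter; series mostly up to about 92 µM; nearly all actives have a fitted effect of over 25% in size.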 The method in brief:
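Cytotoxicity is assessed by CellTiter-Fluor in MDA-kb2 cells carrying an MMTV-driven luciferase reporter. Cells receive 3.0uM nilutamide plus compounds at 15 concentrations and incubate 16 hr at 37C without CO2 before fluorescence reading.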

Assay [13] in a line: qHTS assay to identify small molecule agonists of the estrogen receptor beta (ER-beta) signaling pathway - cell viability counter screen (AID 1259380). Note: nearly all actives have a fitted effect of over 30% in size. In a few lines: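 Cytotoxicity is measured in parallel with the reporter screen: after 16 hr compound exposure at 37C and a 2 hr LiveBLAzer step, CellTiter-Glo is added to the same ER-beta-UAS-bla HEK293T wells and luminescence read after 30 min.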

Assay [14] addresses Androgen receptor (Homo sapiens) (UniProt P10275). As to the kind of experiment: qHTS assay to identify small molecule agonists of the androgen receptor (AR) signaling pathway in the presence of an antagonist (AID 1259381; calls by dose curve; note: nearly all actives have a fitted effect of over 15% in size). In a few lines: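 Agonist-mode confirmation screen: human MDA-kb2 cells stably expressing luciferase under an MMTV promoter bearing AR and GR response elements, co-treated with 3.0uM nilutamide (final). Luminescence measured after 16hr compound incubation.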

Assay [15] is described as follows: qHTS assay to identify small molecule antagonists of the estrogen receptor beta (ER-beta) signaling pathway - cell viability counter screen (AID 1259382). Note: series mostly up to about 92 µM; nearly all actives have a fitted effect of over 55% in size. In a few lines:
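Cytotoxicity counter screen multiplexed with the beta-lactamase antagonist assay: GripTite HEK293T ER-beta-bla cells were treated 16 hr with test chemicals in the presence of 1nM 17-beta-estradiol, and viability was measured by CellTiter-Glo.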

The target in assay [16] is Estrogen receptor (Homo sapiens) (UniProt P03372). As to the kind of experiment: qHTS assay to identify small molecule agonists of the estrogen receptor alpha (ER-alpha) signaling pathway in the presence of an antagonist (AID 1259383; calls by dose curve; note: top concentration of the series differs between compounds; nearly all actives have a fitted effect of over 15% in size). The method in brief:
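Agonist-mode confirmation in the presence of the ER antagonist ICI-182,780 at 10.0nM final. Breast-derived VM7Luc4E2 reporter cells were exposed to compounds for 22hr, and ERE-driven luciferase was quantified by luminescence.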

Assay [17] is described as follows: qHTS assay to identify small molecule agonists or antagonists of the thyroid stimulating hormone receptor (TSHR) signaling pathway - wild type cell line counter screen (AID 1259384; calls by dose curve). The method in brief:
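Wild-type Hek293 cells, 800/well, 18 h at 37C, then compound with Ro20-1724 for 30 min RT. cAMP by HTRF (cAMP-d2/anti-cAMP cryptate), 1 h RT, fluorescence read. 15 concentrations, triplicates.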

Assay [18] concerns the target Thyrotropin receptor (Homo sapiens) (UniProt P16473). The assay can be described thus: qHTS assay to identify small molecule antagonists of the thyroid stimulating hormone receptor (TSHR) signaling pathway (AID 1259385; calls by dose curve; note: nearly all actives have a fitted effect of over 20% in size). In a few lines: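 TSHR-HEK293 cells (800/well) plated 18 h, then compounds with Ro20-1724 and TSH at 1.5 ng/mL final, 30 min at room temperature. cAMP quantified by HTRF (cAMP-d2/anti-cAMP-cryptate, 1 h); 15 concentrations in triplicate.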

A short description of assay [19]: qHTS assay to identify small molecule antagonists of the sonic hedgehog signaling (Shh) pathway - cell viability counter screen (AID 1259367). Note: nearly all actives have a fitted effect of over 55% in size. The method in brief:
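Tox21 library chemicals were tested on a Gli1-Luc NIH/3T3 clone (2,000 cells/well) stimulated by conditioned medium; viability was quantified as fluorescence from CellTiter-Fluor reagent added at 23 hr.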

Assay [20] is described as follows: qHTS assay to identify small molecule phospholipidosis (PLD) inducers (AID 1259344; active = well fitted curve in the direction sought with a large enough effect; an effect the other way counts as inactive or inconclusive). The method in brief: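 Image-based: LipidTOX Red pit count/intensity per well and per cell; HepG2, 24 h compound at 37 C, PFA fixation, Hoechst counterstain.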

SMILES strings stand for the structures. Unmarked numbers belong to inactive results. Results filed as inconclusive are left out. The source made the active and inactive calls. Unless noted, calls come from the whole dose curve; as a rule, active = well fitted curve in the direction sought with a large enough effect in the repeat runs; inconclusive = weak or mixed curves; inactive = no such curve, though single readings can be large; an effect the other way counts as inactive or inconclusive.

Thyrotropin receptor (Homo sapiens), sequence (P16473 whole entry, looked up): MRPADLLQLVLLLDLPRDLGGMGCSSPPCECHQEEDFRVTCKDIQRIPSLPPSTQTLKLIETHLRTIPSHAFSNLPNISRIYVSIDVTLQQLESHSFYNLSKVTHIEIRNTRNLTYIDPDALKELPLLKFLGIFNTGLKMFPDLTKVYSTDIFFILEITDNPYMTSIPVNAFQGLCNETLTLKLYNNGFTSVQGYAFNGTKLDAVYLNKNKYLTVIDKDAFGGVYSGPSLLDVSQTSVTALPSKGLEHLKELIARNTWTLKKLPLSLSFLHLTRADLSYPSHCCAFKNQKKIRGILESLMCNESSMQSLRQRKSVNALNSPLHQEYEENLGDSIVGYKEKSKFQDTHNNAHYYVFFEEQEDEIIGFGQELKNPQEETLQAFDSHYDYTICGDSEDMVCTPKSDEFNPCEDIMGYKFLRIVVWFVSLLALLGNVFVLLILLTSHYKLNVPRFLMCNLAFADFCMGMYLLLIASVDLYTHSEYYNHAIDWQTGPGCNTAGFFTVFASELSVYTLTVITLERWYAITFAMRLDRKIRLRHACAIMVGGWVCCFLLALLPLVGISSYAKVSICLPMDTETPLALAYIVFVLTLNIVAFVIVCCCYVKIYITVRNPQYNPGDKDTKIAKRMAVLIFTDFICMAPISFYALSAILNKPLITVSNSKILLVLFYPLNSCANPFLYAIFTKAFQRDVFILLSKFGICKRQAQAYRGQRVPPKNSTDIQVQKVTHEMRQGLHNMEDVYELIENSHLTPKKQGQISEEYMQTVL
Estrogen receptor beta (Homo sapiens), sequence (Q92731 whole entry, looked up): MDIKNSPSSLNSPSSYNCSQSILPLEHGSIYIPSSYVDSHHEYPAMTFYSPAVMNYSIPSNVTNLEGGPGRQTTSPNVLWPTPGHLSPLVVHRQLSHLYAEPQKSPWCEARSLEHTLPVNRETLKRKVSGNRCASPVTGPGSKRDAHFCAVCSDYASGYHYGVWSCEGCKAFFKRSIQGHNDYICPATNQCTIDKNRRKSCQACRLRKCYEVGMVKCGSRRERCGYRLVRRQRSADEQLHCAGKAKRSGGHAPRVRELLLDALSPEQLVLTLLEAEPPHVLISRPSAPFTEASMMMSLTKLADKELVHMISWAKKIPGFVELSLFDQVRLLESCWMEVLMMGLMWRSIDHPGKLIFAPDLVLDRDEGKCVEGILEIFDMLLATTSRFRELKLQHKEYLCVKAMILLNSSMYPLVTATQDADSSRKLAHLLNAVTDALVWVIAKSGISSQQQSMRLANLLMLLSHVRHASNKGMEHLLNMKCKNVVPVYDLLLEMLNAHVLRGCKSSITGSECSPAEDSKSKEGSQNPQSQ
Androgen receptor (Homo sapiens), sequence (P10275 whole entry, looked up): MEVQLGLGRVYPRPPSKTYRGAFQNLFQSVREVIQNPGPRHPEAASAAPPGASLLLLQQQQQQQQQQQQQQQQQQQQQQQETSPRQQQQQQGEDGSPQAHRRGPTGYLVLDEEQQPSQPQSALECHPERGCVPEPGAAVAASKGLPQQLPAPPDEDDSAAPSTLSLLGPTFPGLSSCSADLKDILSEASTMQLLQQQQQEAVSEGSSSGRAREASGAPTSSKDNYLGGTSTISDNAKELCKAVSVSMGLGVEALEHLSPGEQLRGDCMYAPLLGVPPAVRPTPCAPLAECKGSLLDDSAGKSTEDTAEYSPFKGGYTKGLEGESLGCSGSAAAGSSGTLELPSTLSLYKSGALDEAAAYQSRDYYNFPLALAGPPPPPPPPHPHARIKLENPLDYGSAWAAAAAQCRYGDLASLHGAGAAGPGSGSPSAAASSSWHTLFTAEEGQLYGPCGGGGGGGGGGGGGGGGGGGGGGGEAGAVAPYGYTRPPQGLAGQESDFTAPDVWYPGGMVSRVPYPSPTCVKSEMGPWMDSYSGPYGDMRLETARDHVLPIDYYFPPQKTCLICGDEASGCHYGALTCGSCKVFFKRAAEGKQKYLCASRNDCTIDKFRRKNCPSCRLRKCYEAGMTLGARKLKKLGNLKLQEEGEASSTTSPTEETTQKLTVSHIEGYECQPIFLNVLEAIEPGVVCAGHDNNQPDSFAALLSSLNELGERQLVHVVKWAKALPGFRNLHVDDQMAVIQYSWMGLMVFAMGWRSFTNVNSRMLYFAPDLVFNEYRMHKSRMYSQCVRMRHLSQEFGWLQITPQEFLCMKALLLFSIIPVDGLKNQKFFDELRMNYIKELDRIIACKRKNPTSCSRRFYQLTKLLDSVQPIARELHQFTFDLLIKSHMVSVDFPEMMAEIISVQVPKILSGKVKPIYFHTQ
Estrogen receptor (Homo sapiens), sequence (P03372 whole entry, looked up): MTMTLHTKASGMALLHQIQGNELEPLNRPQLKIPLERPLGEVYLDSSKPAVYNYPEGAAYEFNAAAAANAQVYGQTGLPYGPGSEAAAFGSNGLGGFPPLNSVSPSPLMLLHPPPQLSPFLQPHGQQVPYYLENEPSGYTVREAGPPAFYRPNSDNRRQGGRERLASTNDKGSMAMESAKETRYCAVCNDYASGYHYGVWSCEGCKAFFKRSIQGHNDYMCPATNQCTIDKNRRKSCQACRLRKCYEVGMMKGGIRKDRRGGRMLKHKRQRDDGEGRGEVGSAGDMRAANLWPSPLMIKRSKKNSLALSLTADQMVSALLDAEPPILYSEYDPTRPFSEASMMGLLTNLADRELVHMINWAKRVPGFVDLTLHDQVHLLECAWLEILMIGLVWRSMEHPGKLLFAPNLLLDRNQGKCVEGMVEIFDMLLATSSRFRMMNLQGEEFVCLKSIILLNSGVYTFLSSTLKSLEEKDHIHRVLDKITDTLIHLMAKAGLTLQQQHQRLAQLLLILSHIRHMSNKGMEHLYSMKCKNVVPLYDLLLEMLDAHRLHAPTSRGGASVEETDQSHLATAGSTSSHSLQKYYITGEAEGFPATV

In the case of `Cc1c(N=C=O)cccc1N=C=O`, the Potency result in assay [1], in assay [2], in assay [3], in [4], in assay [5] and in [7] was “inactive” throughout. Besides, the Potency result in [8], in assay [9], in [10], in assay [11], in assay [12] and in [13] was “inactive” in each case. In addition, the Potency result in assay [14], in assay [15], in assay [16] and in assay [18] was “inactive” each time. Besides, the call in [6] and in assay [17] was inactive.

`Clc1cccc(C(c2ccc3nc[nH]c3c2)n2ccnc2)c1` (centres undefined): the Potency entry in [1], in [2], in assay [3], in assay [4], in [5] and in [7] was “inactive” each time. In addition, the Potency result in [19], in [8], in assay [9], in assay [10], in [11] and in [12] was “inactive” throughout. Besides, the Potency entry in assay [14], in assay [15] and in [16] was “inactive” throughout. Further, in assay [6], the compound was classed as inactive.

Take `OCCCO`: the Potency result in assay [1], in assay [2], in [3], in assay [4], in [5] and in assay [7] was “inactive” in each case. Further, the Potency entry in [19], in assay [8], in assay [11], in assay [12], in assay [13] and in [14] was “inactive” throughout. In addition, the Potency result in assay [15], in assay [16] and in assay [18] was “inactive” in each case. Besides, the compound was called inactive in assay [6].

For the compound `CC1(C)[C@@H]2CC[C@]3(C2)[C@@H]1C(=O)CCC3(C)C`, the Potency entry in assay [1], in assay [2], in assay [3], in [4], in assay [7] and in [8] was “inactive” each time. Also, the Potency entry in assay [9], in assay [10], in [12], in assay [14], in assay [15] and in assay [16] was “inactive” in each case. In assay [18], the Potency result was “inactive”. In addition, the compound was classed as inactive in assay [6] and in assay [17].

As for `CCCc1nc(C)c2c(=O)[nH]c(-c3cc(S(=O)(=O)N4CCN(CC)CC4)ccc3OCC)nn12`, the Potency entry in [1], in assay [2], in assay [3], in assay [5], in assay [7] and in assay [19] was “inactive” in each case. Further, the Potency entry in [8], in assay [11], in [12], in [13], in assay [14] and in assay [15] was “inactive” in each case. For the same compound, the call in assay [6] was inactive.

Regarding `NC(=O)c1cc[n+](CC2=C(C(=O)[O-])N3C(=O)[C@@H](NC(=O)Cc4cccs4)[C@H]3SC2)cc1`, the Potency entry in assay [1], in assay [2], in [4], in assay [20], in assay [7] and in assay [19] was “inactive” throughout. For the same compound, the Potency entry in assay [8], in assay [10], in [11], in assay [13], in assay [15] and in assay [16] was “inactive” throughout. Also, in assay [18], the Potency result is “inactive”. The compound was called inactive in assay [6] and in [17].

On to `Cc1cc(C)n(CO)n1`, for which the Potency entry in assay [1], in assay [2], in assay [4], in assay [5], in assay [7] and in assay [19] was “inactive” each time. The Potency result in [8], in assay [9], in assay [12], in assay [13], in [15] and in assay [16] was “inactive” throughout. For the same compound, in assay [18], the Potency result was “inactive”. Besides, the result in assay [6] and in assay [17] was inactive.

With `Cc1cc(N)n(-c2ccccc2)n1`, the Potency entry in assay [1], in assay [2], in assay [4], in assay [7], in [19] and in [8] was “inactive” each time. Also, the Potency entry in [9], in assay [10], in assay [12], in assay [13], in assay [15] and in [16] was “inactive” throughout. The Potency entry in assay [18] is “inactive”. In addition, the Potency in assay [5] was 27.3 µM (active). In addition, the compound was classed as inactive in [6] and in assay [17].

The record behind these values is PubChem BioAssay (Tox21).
